From PubChem BioAssay AID1159580 (chemical genetic matrix, 2015)
About 2,000 (36%) of roughly 5,500 compounds were called active. About 18% were inconclusive and are not listed. Rule as the data show it: active = normalized growth mostly below about 0.91 (no sharp cut-off); inconclusive = no clear call, values can overlap the other calls; inactive = mostly above about 0.92. The list shows a part of the results.

Assay: chemical genetic growth profiling, strain panel (AID 1159580);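 also: tested at 20 µM; growth read once vehicle control cultures reached saturation at 30 °C; 1 = growth at the plate median or of vehicle wells; lower values mean less growth of the strain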
Conditions: S. cerevisiae deletion strains, growth OD
[1] = locus YDR150W, strain NUM1, active compounds read low
[2] = locus YGR078C, strain PAC10, active compounds read low
[3] = locus YGR229C, strain SMI1, active compounds read low
[4] = locus YMR263W, strain SAP30, active compounds read low
[5] = locus YNL322C, strain KRE1, active compounds read low
[6] = locus YPL241C, strain CIN2, active compounds read low
[7] = locus YHR030C, strain SLT2, active compounds read low

Measured: normalized growth

Fc1ccc(CN(C2=NCCN2)c2c(Cl)cccc2Cl)cc1
inactive: locus YAL040C, strain CLN3, active compounds read low 0.945 | locus YCL061C, strain MRC1 (second series), active compounds read low 1.01 | [1] 1.06 | locus YDR363W, strain ESC2, active compounds read low 1.02 | locus YER002W, strain NOP16, active compounds read low 1.02 | [2] 0.984 | [3] 1.01 | [4] 0.995 | locus YNL128W, strain TEP1, active compounds read low 1.1 | locus YNL175C, strain NOP13, active compounds read low 1.01 | locus YNL197C, strain WHI3, active compounds read low 1 | locus YNL224C, strain SQS1, active compounds read low 1.01 | [5] 1 | locus YOR083W, strain WHI5 (second series), active compounds read low 1.05 | [6] 0.997

CC(C)(CO)[C@@H](O)C(=O)NCCC(=O)O
inactive: [7] 1.06 | locus YHR079C, strain IRE1, active compounds read low 1.04 | locus YJL095W, strain BCK1, active compounds read low 1.03 | locus YJR066W, strain TOR1, active compounds read low 0.964 | locus YLR113W, strain HOG1, active compounds read low 1.05 | locus YNL183C, strain NPR1, active compounds read low 0.999 | locus YOR231W, strain MKK1, active compounds read low 1.09 | locus YPL256C, strain CLN2, active compounds read low 1.09

O=C(O)C12CC3CC(CC(Br)(C3)C1)C2
inactive: locus YAL013W, strain DEP1, active compounds read low 1 | locus YBR229C, strain ROT2, active compounds read low 0.972 | locus YDL101C, strain DUN1, active compounds read low 0.984 | locus YDL134C, strain PPH21, active compounds read low 1.02 | [1] 0.982 | locus YEL061C, strain CIN8, active compounds read low 0.987 | [2] 0.99 | [3] 1.01 | [7] 1.06 | locus YHR087W, strain rtc3, active compounds read low 0.988 | locus YJL187C, strain SWE1, active compounds read low 0.945 | locus YJR043C, strain POL32, active compounds read low 1.01 | locus YJR075W, strain HOC1, active compounds read low 0.996 | locus YKL190W, strain CNB1, active compounds read low 1.01 | locus YLR039C, strain RIC1, active compounds read low 1.04 | locus YLR058C, strain SHM2 (second series), active compounds read low 1 | locus YLR085C, strain ARP6, active compounds read low 0.963 | locus YLR262C, strain YPT6, active compounds read low 1.1 | locus YML094W, strain GIM5, active compounds read low 0.991 | locus YMR219W, strain ESC1, active compounds read low 0.998 | [4] 0.993 | locus YMR307W, strain GAS1, active compounds read low 0.997 | locus YNL153C, strain GIM3, active compounds read low 0.994 | locus YNL298W, strain CLA4 (second series), active compounds read low 0.992 | [5] 0.993 | locus YNR030W, strain Alg12, active compounds read low 0.997 | locus YOL006C, strain TOP1, active compounds read low 1.05 | locus YPL055C, strain LGE1, active compounds read low 0.976 | [6] 0.994 | locus YPR135W, strain CTF4, active compounds read low 1.14
